Only some compounds are listed: those with a hit (about 6.7% of all), similar ones and a draw of the others.
Pf Dd2 inh: P. falciparum Dd2 growth inhibitors, primary screen, SYBR Green fluorescence, single dose replicates. 72 h; stronger effect = lower value. activity change, % at 10 µM. 2.3% of 94,000 active. AID 1159554, 2015; in the data active = activity change below about -80%; inconclusive = no clear call, values can overlap the other calls
C diff growth: C. difficile growth inhibitors, primary screen, HTS; Clostridium difficile clinical isolate growth, OD600, 24 h; stronger effect = lower value; growth activity, negative = inhibition, % at 16 µg/mL (by protocol); 0.25% of 86,000 active; AID 1259249, 2017;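 active = mean growth activity at or below -80% and every replicate also at or below -80%; inconclusive = mean at or below -80% but some replicate above -80%; inactive = mean growth activity above -80%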;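 note: 0% = DMSO wells and -100% = levofloxacin 16 µg/mL wells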
T cruzi growth-1: T. cruzi intracellular proliferation inhibitors, primary screen, cell-based, beta-gal Tulahuen parasites, NIH3T3 host, luminescence; T. cruzi beta-gal in NIH3T3, GalScreen luminescence, 90 h; inhibition, % at 8.34 µM; 5.9% of 77,000 active; AID 624255, 2012;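 active = mean inhibition above about 93%, with at least 55% of replicates each passing it, limit read from the data, passing the limit was not always enough; inconclusive = only one of those two conditions holds; inactive = neither condition holds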
T cruzi growth-2: T. cruzi intracellular proliferation inhibitors, confirmation, cell-based, NIH3T3 host, beta-gal parasite, luminescence, cherry-pick; shares compounds with T cruzi growth-1; T. cruzi beta-gal in NIH3T3, GalScreen luminescence, 90 h; inhibition, % at 8.35 µM; 72% of 5,600 active; AID 651739, 2012;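 active = mean replicate inhibition above about 95% and at least 55% of replicates individually reaching it, limit read from the data; inconclusive = only one of the two criteria is met; inactive = neither criterion is met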
T cruzi growth-3: inhibitors of intracellular T. cruzi replication, confirmation, NIH3T3 host cells, beta-gal parasites, cherry-pick, set 2. shares compounds with T cruzi growth-1. T. cruzi beta-gal in NIH3T3, GalScreen luminescence, 90 h. inhibition, % at 2.09 µM. 21% of 5,600 active. AID 651740, 2012;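 active = mean inhibition above about 95%, with at least 55% of replicates also reaching it, limit read from the data; inconclusive = meets just one of the two conditions; inactive = meets neither condition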;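 note: plate controls were neutral control median for no effect and positive control median for full effect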
NIH3T3 tox: cytotoxicity in mouse NIH/3T3 fibroblasts, confirmation, cytotoxicity control for T. cruzi proliferation inhibitor project, cell-based, cherry-pick, single point; shares compounds with T cruzi growth-1; NIH/3T3 viability, CellTiter-Glo ATP luminescence, 90 h; cytotoxicity (signal decrease), % at 8.35 µM; 14% of 5,600 active; AID 651742, 2012;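 active = mean signal decrease across replicates above about 35% based on untreated-well scatter, with enough replicates individually passing, limit read from the data; inconclusive = no rule stated though some were filed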;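 note: 0% = median of neutral control wells and 100% = median of positive control wells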
3T3 cytotox 2: NIH/3T3 fibroblast cytotoxicity, confirmation, cytotoxicity control, cell-based, cherry-pick, single point, set 2; shares compounds with T cruzi growth-1; NIH/3T3 viability, CellTiter-Glo ATP luminescence, 90 h; inhibition, % at 24.9 µM; 56% of 5,600 active;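 active = mean loss of cell viability signal at or above a set limit, and enough replicates individually reaching it; inconclusive = meets only the mean limit or only the replicate share; inactive = meets neither condition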;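 note: 0% = median of neutral control wells and 100% = median of positive control wells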
* marks the source's active call; other numbers are inactive results; ? = inconclusive; . = no result shown.

SMILES	Pf Dd2 inh	C diff growth	T cruzi growth-1	others
N#C[C@@H]1N[C@@H](CO)[C@H]1c1ccc(C#Cc2ccccc2F)cc1	-9.5	-3.2	88.9
COc1ccc(S(=O)(=O)Nc2ccc3c(c2)C(=O)N([C@H](C)CO)C[C@H](C)[C@H](CN(C)S(=O)(=O)c2ccc(Cl)cc2)OCCCC[C@@H](C)O3)cc1	-37.7	13.8	93.8
Cc1ccc(-c2ccc3c(c2)O[C@@H](CN(C)C(=O)Nc2ccc(F)cc2)[C@H](C)CN([C@H](C)CO)S3(=O)=O)cc1	-61.8	-1.3	63.6
CCCNC(=O)N1CC2(C1)CN(S(C)(=O)=O)[C@@H](CO)c1c2c2ccc(OC)cc2n1C	43.1	-10.3	.
C[C@@H]1CN([C@H](C)CO)C(=O)c2cccc(NC(=O)Nc3ccc(F)cc3)c2O[C@@H]1CN(C)Cc1ccc(C(=O)O)cc1	28.7	-4.9	10.1
O=C(C[C@@H]1C[C@@H]2c3cc(NC(=O)c4ccc5c(c4)OCO5)ccc3O[C@@H]2[C@H](CO)O1)NCc1ccc(Cl)cc1	-10.0	3.3	9.2
C[C@@H]1CCCCO[C@@H](CN(C)C(=O)Nc2ccc(C(F)(F)F)cc2)[C@@H](C)CN([C@H](C)CO)C(=O)c2cc(NS(=O)(=O)c3cccs3)ccc2O1	-51.0	0.5	.
CC(C)C#Cc1ccc2c(c1)O[C@@H](CN(C)C(=O)c1ccccc1)[C@H](C)CN([C@@H](C)CO)S2(=O)=O	-66.6	-4.7	92.0
C[C@H](CO)N1C[C@H](C)[C@H](CN(C)Cc2ccc(-c3ccccc3)cc2)Oc2ccc(NC(=O)Nc3ccc4c(c3)OCO4)cc2CC1=O	-4.9	20.5	64.6
O=C(Nc1ccc2c(c1)OCO2)N[C@H]1C=C[C@@H](CC(=O)N2CCN(c3ccccc3)CC2)O[C@H]1CO	-1.7	.	16.7
CCCC#Cc1cnc2c(c1)C(=O)N([C@H](C)CO)C[C@H](C)[C@@H](CN(C)C(=O)C1CCCCC1)O2	8.2	-1.5	-89.5
C[C@H]1CCCCO[C@@H](CN(C)Cc2ccccc2)[C@@H](C)CN([C@@H](C)CO)C(=O)c2cc(NC(=O)c3ccncc3)ccc2O1	-54.4	-4.0	66.2
C[C@@H]1CN([C@@H](C)CO)C(=O)c2cc(NS(=O)(=O)c3ccc(Cl)cc3)ccc2O[C@@H](C)CCCCO[C@@H]1CN(C)C(=O)Nc1ccccc1	-78.8	5.9	100.2*	T cruzi growth-2=97.9*;T cruzi growth-3=-2.3;NIH3T3 tox=13.2;3T3 cytotox 2=24.2*
COCC#Cc1cnc2c(c1)C(=O)N([C@@H](C)CO)C[C@@H](C)[C@H](CN(C)Cc1ccc(-c3ccccc3)cc1)O2	-44.2	2.3	120.5*	T cruzi growth-2=108.9*;T cruzi growth-3=62.0;NIH3T3 tox=45.9*;3T3 cytotox 2=106.4*
C[C@H](CO)N1C[C@H](C)[C@H](CN(C)Cc2ccc(C(F)(F)F)cc2)OCCCC[C@H](C)Oc2ccc(NC(=O)Nc3ccc(F)cc3)cc2C1=O	-21.3	.	92.5
C[C@@H]1CCCCO[C@H](CN(C)Cc2ccc(C(F)(F)F)cc2)[C@H](C)CN([C@@H](C)CO)C(=O)c2cc(NC(=O)C3CCCCC3)ccc2O1	-40.0	14.9	117.1*	T cruzi growth-2=102.2*;T cruzi growth-3=110.2*;NIH3T3 tox=57.1*;3T3 cytotox 2=73.3*
O=C(NC1CCCC1)N1CCCCN2[C@H](CO)[C@H](c3ccc(-c4ccncc4)cc3)[C@H]2C1	16.5	-2.9	41.1
C[C@@H]1CCCCO[C@@H](CN(C)Cc2ccncc2)[C@@H](C)CN([C@@H](C)CO)C(=O)c2cc(NC(=O)NC3CCCCC3)ccc2O1	-5.4	14.5	103.1*	T cruzi growth-2=35.3;T cruzi growth-3=0.7;NIH3T3 tox=-30.6;3T3 cytotox 2=3.3
